Compound activity from PubChem.
Most compounds without a hit are left out; they make up all but 3.4% or so of the library.
Bim-Mcl-1 – inhibitors of Bim-Mcl-1 interaction, human. Bead-based flow cytometry, Bim peptide-Mcl-1 binding. inhibition, % at 10 µM. actives 0.1% (n = 190,000). AID 1009; in the data active = inhibition above about 40%
Target sequence (Q07820 whole entry, looked up): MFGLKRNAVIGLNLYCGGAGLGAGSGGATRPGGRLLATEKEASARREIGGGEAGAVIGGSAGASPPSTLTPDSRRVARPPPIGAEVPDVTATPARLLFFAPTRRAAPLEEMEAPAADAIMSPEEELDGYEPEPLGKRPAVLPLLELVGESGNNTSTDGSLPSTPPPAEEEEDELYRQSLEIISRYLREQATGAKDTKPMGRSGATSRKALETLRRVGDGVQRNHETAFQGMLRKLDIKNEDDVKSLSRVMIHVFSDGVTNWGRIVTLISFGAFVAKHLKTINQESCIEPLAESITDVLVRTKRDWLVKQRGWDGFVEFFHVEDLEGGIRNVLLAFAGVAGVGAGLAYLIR
p47phox inh – inhibitors of human p47phox binding; P14598; p47phox/p22phox peptide binding, fluorescence polarization, 2 h; inhibition, % at 24.7 µM; actives 0.53% (n = 220,000); AID 1274;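 active = inhibition above about 30%, limit read from the data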
Mcl1 Noxa PPI – Mcl-1/Noxa interaction inhibition | Q07820 | TR-FRET Mcl-1/Noxa peptide binding, 2 h | inhibition, % at 21.7 µM | actives 1.5% (n = 220,000) | AID 1022;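 active = compounds that cut the protein-peptide binding signal by more than 50% relative to plate controls in a single-dose test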;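 note: His-tagged Mcl-1 with rhodamine Noxa BH3 peptide and terbium anti-His antibody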
14-3-3 Bad PPI – disrupts binding of bovine 14-3-3 zeta to phospho-Bad peptide | P63103 | TR-FRET 14-3-3zeta/Dy647-pBad peptide displacement, 1 h | inhibition, % at 21.7 µM | actives 0.71% (n = 220,000);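 active = inhibition above about 70%, limit read from the data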
Target sequence (P63103 whole entry, looked up): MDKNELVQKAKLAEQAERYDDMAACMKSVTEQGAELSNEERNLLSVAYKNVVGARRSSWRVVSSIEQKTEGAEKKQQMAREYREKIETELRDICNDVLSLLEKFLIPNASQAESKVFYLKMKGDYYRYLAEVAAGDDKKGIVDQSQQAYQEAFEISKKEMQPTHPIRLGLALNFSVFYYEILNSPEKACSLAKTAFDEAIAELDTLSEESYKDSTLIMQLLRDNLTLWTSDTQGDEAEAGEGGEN
Calpain2 inh – calpain II (pig) inhibition; AID 1236; actives 0.37% (n = 220,000); purified calpain II, fluorogenic peptide substrate, 30 min; inhibition, % at 16 µM;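 active = inhibition above about 50%, limit read from the data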
Mcl1-Bid inh – disrupts binding of human Mcl-1 to Bid peptide; Q07820; TR-FRET Mcl-1/Bid-Dy647 peptide binding, 1536-well; inhibition, % at 21.7 µM; actives 0.97% (n = 220,000);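 active = compounds that cut the binding signal by more than half at the single screening dose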;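 note: His-tagged Mcl-1 with europium anti-His antibody binding Bid BH3 peptide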
A number is an active result; 0 = inactive; - = no result shown.

SMILES	Bim-Mcl-1	p47phox inh	Mcl1 Noxa PPI	14-3-3 Bad PPI	Calpain2 inh	Mcl1-Bid inh
Cc1ccc(-n2c(SCC(=O)NCCN3C(=O)CSC3=O)nnc2-c2ccccc2)cc1C	0	0	0	0	0	52
CNc1cccc2c1C(=O)c1ccccc1C2=O	0	0	0	0	0	0
COc1ccc(CCn2c(=N)c(C(=O)NCc3ccco3)cc3c(=O)n4ccccc4nc32)cc1	0	0	68	0	0	0
CC1CCN(CC(=O)NCc2ccco2)CC1	0	0	0	0	0	0
O=C(CCN1CCN(CCO)CC1)Nc1ccc(OCc2ccccc2)cc1	0	0	0	0	0	55
O=C(NCc1ccccc1)NC(O)C(Cl)(Cl)Cl (stereo unspecified)	0	0	0	0	0	0
COc1ccc(-c2[nH]ncc2CN2CCCC(C(=O)c3ccc(OC)cc3OC)C2)cc1 (stereo unspecified)	0	0	0	0	0	0
Cc1nc(N2CCOCC2)[nH]c(=O)c1C(O)C(Cl)(Cl)Cl (stereo unspecified)	-	0	0	0	0	0
O=C(O)CCN1C(=O)S/C(=C\c2cccnc2)C1=O	-	0	0	0	0	91
CCCCCCCN1C/C=C\C(c2ccc(OC)cc2)N(Cc2ccc(F)cc2)C(=O)[C@H]1Cc1ccccc1 (stereo partly specified)	-	0	0	0	0	0
Cc1cc(N2CCN(C)CC2)n2cc(-c3ccc(F)cc3)nc2n1	0	0	58	0	0	0
COc1cccc(OC)c1C(=O)Nc1ccccc1C(=O)N1CCOCC1	0	0	0	0	0	84
O=C(Nc1ccc2nc(-c3ccco3)c(-c3ccco3)nc2c1)N1CCCCCC1	0	0	105	0	0	59
O=C(CCSc1ccccc1)NC(=O)COC(=O)C1CCCCC1	0	0	0	0	60	0
CC1CCCC(NC(=O)COC(=O)c2ccccc2[N+](=O)[O-])C1C (stereo unspecified)	0	42.7	0	0	0	0
CCc1ccc(-c2csc(NC(=O)Oc3ccccc3)n2)cc1	0	30	0	0	0	0
COc1cc(C(=O)NCCCc2nc3ccccc3n2Cc2cc(C)ccc2C)cc(OC)c1OC	0	0	0	0	0	0
CCOc1ccc(-n2nc3c(=S)[nH]nc(C)c3c2C)cc1	0	0	0	0	0	0
CC(=O)NC(Cc1ccccc1C)C(=O)NC1CCN(c2ncccc2[N+](=O)[O-])CC1 (stereo unspecified)	0	0	0	0	0	0
N/C(=N\O)C1COc2ccccc2O1 (stereo unspecified)	0	0	0	83.8	0	0
O=S1(=O)c2ccccc2N=NN1Cc1ccc(Cl)c(Cl)c1	0	0	77.4	0	0	0
CN(C)/C=C/C(=O)c1ccc(-n2cccc2)cc1	0	0	0	0	0	0
Cc1ccccc1NC(=O)CSc1ccsc1[N+](=O)[O-]	0	0	71.3	0	0	0
COc1cc2c(cc1OC)C(c1ccc(-c3cc(Cl)ccc3Cl)o1)=NCC2	0	51	0	0	0	0
N#C/C(=C\Nc1ccccc1O)c1nc2ccccc2o1	0	0	0	0	0	0
SMILES	Bim-Mcl-1	p47phox inh	Mcl1 Noxa PPI	14-3-3 Bad PPI	Calpain2 inh	Mcl1-Bid inh
CCCCN1C(=O)C2C3C=CC(C2C1=O)C1C2C(=O)N(CCCC)C(=O)C2C31 (stereo unspecified)	0	0	0	0	0	0
Cc1cccc(CC(=O)c2c[nH]c3ccccc23)c1	-	0	0	0	0	0
CC(C)(C)c1ccc(CN2N=Nc3ccccc3S2(=O)=O)cc1	0	33.5	77.4	0	0	0
COc1ccc(N2C(=O)C(CN3CCN(C)CC3)C2c2ccccc2)cc1 (stereo unspecified)	0	0	0	0	0	0
COc1ccc(N(C(=O)C(C)C)S(=O)(=O)c2cccc3cccnc23)cc1	0	59.3	0	0	0	0
CNC(=O)COC(=O)c1cc(-c2ccco2)nc2ccccc12	-	0	76	0	0	0
CCN1C(=O)/C(=C\N(C)C)S/C1=N\S(=O)(=O)c1ccccc1	0	0	0	91.8	0	0
O=C1N/C(=C/c2ccc(Br)cc2)C(O)=C1C=NCc1ccccc1	0	0	0	0	0	54
O=C(COC(=O)c1cc2ccccc2cc1O)NC(=O)NCc1ccco1	0	0	0	0	0	0
O=C(NC1CCN(C(=O)C2CCCCC2)CC1)c1ccccc1	-	0	0	0	0	0
Cc1oc(C(C)(C)C)cc1C(=O)N1CCN(C(c2ccccc2)c2ccccc2)CC1	-	0	0	0	0	0
C=CCOC(=O)c1c(C)nc2cc3c(cc2c1C)OCO3	0	0	0	0	0	0
Cc1ccccc1OCC(=O)N/N=C/c1ccccn1	64.0	0	0	0	0	0
COc1ccccc1/C=C(/NC(=O)c1ccc(Cl)cc1Cl)C(=O)O	0	0	0	85.5	0	0
C=CCn1c(C)cc(C(=O)CSc2nc3ccccc3c(=O)[nH]2)c1C	0	0	0	0	0	0
COc1ccc(N2CCN(C(=O)CCNC(=O)Cn3ccc4ccccc4c3=O)CC2)cc1	0	0	0	0	0	0
COc1cc(-c2nc3ccccn3c2/N=C/c2cc(OC)c(O)cc2Cl)ccc1O	0	0	57	0	0	0
N#CC(c1ccc(Cl)cc1)N1CCOCC1 (stereo unspecified)	0	0	0	0	0	0
O=C(COc1ccc(S(=O)(=O)N2CCCCC2)cc1)NCc1cccnc1	0	35.0	0	0	0	0
O=c1ccc2[n+]([O-])c3ccc(O)cc3oc-2c1	-	0	73.7	0	0	0
CC(C)c1ccc(CNc2ccc([N+](=O)[O-])cn2)cc1	0	0	0	0	94	0
O=C(CCCCn1c(=O)c2ccccc2n(CC(=O)Nc2ccc(F)cc2)c1=O)NCc1ccco1	0	0	0	0	63.6	0
N#CCCCN1C(=O)C(=C(C#N)C#N)c2ccccc21	0	0	0	0	0	0
CC(C)(C)c1ccc(NC(=S)NCCc2ccccn2)cc1	-	0	0	0	0	51
COc1cc2c(cc1OC)C(c1ccc(-c3ccc(Cl)cc3Cl)o1)=NCC2	0	0	0	0	0	0
CCOC(=O)c1cc(-c2ccco2)nc2c1c(C)nn2-c1cccc(Cl)c1	0	0	78	0	0	0
CCc1ccc(Nc2nnc(SCC(=O)Nc3cccnc3Cl)s2)cc1	0	0	0	0	0	0
CC(C)c1ccc(OCC(=O)N(Cc2ccccc2)c2ccccn2)cc1	0	0	0	0	0	0
